M1 PAM: potentiates human M1 receptor response to acetylcholine; CHO-K1 hM1, Fluo-8 calcium fluorescence, ACh EC20; 0% = ACh EC20, 100% = maximal ACh; P11229; activation, % at 3 µM; actives 0.088% (n = 360,000); in the data active = activation above about 19%, passing the limit was not always enough
Target sequence (P11229 whole entry, looked up): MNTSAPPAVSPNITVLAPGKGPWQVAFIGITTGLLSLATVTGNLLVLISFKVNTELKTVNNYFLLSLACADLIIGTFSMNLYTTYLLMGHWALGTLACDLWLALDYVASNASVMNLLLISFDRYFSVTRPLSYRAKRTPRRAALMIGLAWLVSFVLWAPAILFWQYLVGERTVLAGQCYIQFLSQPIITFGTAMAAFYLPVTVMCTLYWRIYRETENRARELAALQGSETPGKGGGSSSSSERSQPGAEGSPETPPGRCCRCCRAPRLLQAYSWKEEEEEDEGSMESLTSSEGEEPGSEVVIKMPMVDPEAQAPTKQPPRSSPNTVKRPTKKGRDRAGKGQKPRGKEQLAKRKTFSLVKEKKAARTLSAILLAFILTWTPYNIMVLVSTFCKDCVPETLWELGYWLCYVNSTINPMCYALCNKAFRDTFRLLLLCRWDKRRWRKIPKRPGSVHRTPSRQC
CHO-K1 Ca antag: nonselective inhibitor or artifact in parental CHO-K1 cells; inhibition, % at 3 µM; actives 0.6% (n = 360,000); ATP-induced calcium, Fluo-8 fluorescence;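 active = inhibition above a per-plate cutoff, the plate's mean sample inhibition plus 3 SD, cut at about 24% in these data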;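 also: 0% = DMSO plus EC80 ATP and 100% = DMSO alone without ATP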
M1 PAM parental: M1 PAM counterscreen hit in parental CHO-K1 cells; ATP EC20, Fluo-8 calcium fluorescence; 0% at ATP EC20, 100% at ATP max; actives 0.02% (n = 360,000); activation, % at 3 µM;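 active = activation above the run cutoff, the mean activation of all test compounds plus 3 SD, cut at about 40% in these data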;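 also: peak over basal fluorescence ratio in a 140 s read after ATP addition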
M1 antag: antagonists of human M1 muscarinic receptor; CHO-K1 hM1, Fluo-8 calcium fluorescence, ACh EC80 antagonist; P11229; actives 1.3% (n = 360,000); inhibition, % at 3 µM; AID 588852;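 active = percent inhibition above its own plate's cutoff, namely the mean of that plate's compound wells plus 3 SD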;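 also: peak over basal fluorescence ratio during 140 s after agonist addition; 0% = ACh EC80 plus DMSO and 100% = DMSO alone without agonist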
CHRM1 agonist: activates human CHRM1 receptor; P11229; CHO-K1 hM1, Fluo-8 calcium fluorescence, agonist mode; 0% DMSO, 100% acetylcholine EC100; activation, % at 3 µM; actives 0.33% (n = 360,000);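 active = activation above the run's mean compound activation plus 3 SD, cut at about 16% in these data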;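 also: peak over basal fluorescence ratio within a 140 s kinetic read after compound addition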
M1 ag parental: nonselective activator or artifact in parental CHO-K1 cells | actives 0.48% (n = 360,000) | Fluo-8 calcium fluorescence; scaled to maximal ATP response, vehicle zero | activation, % at 3 µM; in the data active = activation above about 15%;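 also: untransfected CHO-K1 host cells lacking M1 receptor as counterscreen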
Active calls of the source: *. An excerpt weighted towards active compounds, which were near 2.3% of everything screened.

SMILES	M1 PAM	CHO-K1 Ca antag	M1 PAM parental	M1 antag	CHRM1 agonist	M1 ag parental
COc1ccc(C(=O)OCC[N+]2(C)CCCCC2)cc1	6	-9	22	-7	-4	5
Cc1occc1-c1nnc(SCC(=O)Nc2nc(C(C)(C)C)cs2)o1	-24	30*	-10	51*	-1	11
NC(=O)CC(NC(=O)Cc1ccc(Br)cc1)c1ccc(N2CCC(N3CCCCC3)CC2)c([N+](=O)[O-])c1 (centres undefined)	-4	-10	3	4	-11	0
FC(F)(F)c1cccc(Cc2noc(CN3C[C@@H]4CCC[C@H]3C4)n2)c1	-2	-10	24	1	-5	5
CC(C)(Oc1ccc(F)cc1)C(=O)OCC(=O)c1ccc(S(C)(=O)=O)cc1	9	-12	11	-13	0	4
CC(=O)Nc1ccc(S(=O)(=O)N2CCN=C2SCc2ccc([N+](=O)[O-])cc2)cc1	-4	14	-24	7	6	17*
Cn1cc(CNCc2cnc3ccccn23)c(-c2ccc(Oc3ccccc3)cc2)n1	-15	14	6	7	-9	7
CCCCCCN1C[C@@H](O)[C@H](n2cc(C3CC3)nn2)C[C@@H]1c1ccc(Cl)cc1	3	-1	-12	-4	-2	0
CC1(C)N=C(N)N=C(N)N1c1ccc(Oc2ccc(Cl)cc2)c(Cl)c1	-27	-12	14	55*	-9	2
Cc1cc2c3c([nH]c2cc1S(=O)(=O)NCc1ccc(CN2CCCCCC2)o1)CC(C)(C)CC3=O	-36	-13	18	52*	-14	0
CCCc1nc2c3ccccc3ccn2c1Cc1cccc(F)c1	-26	-20	15	56*	-6	1
CCOC(=O)Cn1nc(C)c(NC(=O)CCc2ccccc2)c1C	5	3	2	-6	-5	0
COc1ccc(S(=O)(=O)NCC2CCCN(Cc3ccccc3Cl)C2)cc1 (centres undefined)	-24	3	-14	51*	-6	0
Nc1ccc2nc3n(c(=O)c2c1)CCC3	6	26*	-5	-2	3	0
CC(O)CN(CC(C)O)c1ccc2c(c1)Cc1cc([N+](=O)[O-])ccc1-2 (centres undefined)	-29	60*	-20	71*	134*	174*
CCC(=O)c1ccc(OCC(=O)Nc2nc(-c3cccnc3)cs2)cc1	-10	12	-4	27*	-1	8
Cc1ccn2c(-c3csc(NCc4ccccc4)n3)c(C)nc2c1	-6	25*	-6	15	-2	5
COCCCNc1nc(SCc2ccccc2)nc2sc3c(c12)CCC3	4	25*	-5	4	-2	0
Nc1ccc(OCc2ccccc2)cc1	1	-1	15	-2	-7	0
CCSc1nc2sc3c(c2c(=O)n1-c1ccccc1)CCN(C)C3	-17	-1	6	22	-8	1
CC1(C)N=C(N)N=C(N)N1c1cc(Cl)ccc1Cl	3	0	21	-1	-9	0
C[C@]12c3[nH]c4ccccc4c3CCN1C(=O)C(CC(=O)NCCN1CCOCC1)C[C@@H]2C(=O)N1CCOCC1 (some centres undefined)	5	-14	25	-12	-2	1
Cc1ccc(Oc2ccc(NC(=O)c3ccco3)cc2)cc1	10	27*	-6	3	0	0
Cc1c(C(=O)NCc2cccc([N+](=O)[O-])c2)sc(=O)n1Cc1ccccc1F	-33	1	19	67*	-9	5
CCn1nc(C)c(CN2CCC(C(=O)Nc3cccc(-c4cccc(Cl)c4)c3)CC2)c1C	1	-4	-8	0	-6	1
SMILES	M1 PAM	CHO-K1 Ca antag	M1 PAM parental	M1 antag	CHRM1 agonist	M1 ag parental
COC(=O)c1cc(S(=O)(=O)N2CCN(c3ccc(F)cc3)CC2)cn1C	0	5	21	0	0	20*
CCCCC#Cc1cncc(C(=O)NN)c1	4	-2	12	-6	4	19*
CCOc1ccc(-c2c(C(=O)N/N=C/c3ccc(C)o3)nnn2-c2nonc2N)cc1	-11	-8	0	7	-2	3
O=[N+]([O-])c1ccc(NC(=S)NCCc2ccccc2)cc1	-28	23	-9	39*	-4	12
Clc1ccc(OCCCCN2CCCCC2)cc1	-11	11	0	16	-9	1
COc1cc(NC(=O)c2cc([N+](=O)[O-])ccc2NC(=O)CN2CCN(c3ccccn3)CC2)cc(OC)c1	-11	-4	-2	34*	-4	2
CN(C)c1ccc(C(=O)Nc2ccc(CN3CCS(=O)(=O)CC3)cc2)cc1	-2	-16	8	-2	-2	4
O=C(Nc1ccc(F)c(Cl)c1)[C@@H]1O[C@H](CO)[C@H](O)[C@H](O)[C@H]1O	9	-9	6	-11	-2	1
CCOC(=O)N1CCN(c2ncnc3c2[nH]c2ccc(OC)cc23)CC1	9	4	-2	4	2	1
NS(=O)(=O)c1ccc(N2CCOCC2)c(C(=O)NCCCSc2ccccc2)c1	9	-12	11	-5	-4	3
O=C(Nc1ccccc1F)c1c[nH]c(=O)[nH]c1=O	-12	-9	-4	40*	-3	0
CCN(CC)c1ccc(CN2CCCCCC2)cc1	-13	15	-6	19	-6	0
CCC12C(=Nc3c(Cl)cccc31)C[C@@H]1CCN3C(=O)CCC[C@H]2[C@H]13 (some centres undefined)	8	-12	8	-8	-3	0
CCN(C(=O)Cn1c(Cl)nc2c1c(=O)n(C)c(=O)n2C)C1CCCCC1	2	0	0	6	-2	0
COc1ccccc1C(CNC(=O)C(C)Oc1ccc(Br)cc1)N1CCCC1 (centres undefined)	-22	-2	11	31*	-6	1
O=C(Nc1ccccc1Cl)c1cc(C2CCCCN2C(=O)C2CCCCC2)on1 (centres undefined)	-3	-4	0	-8	-8	0
CCOC(=O)CN1C(=O)CC(c2ccc([N+](=O)[O-])cc2)C1=O (centres undefined)	2	-3	12	0	-3	1

Screening results from PubChem.
